The values below come from PubChem BioAssay (NCATS).

SMILES strings stand for the structures. Where “and” joins values, the source holds several entries; their conditions need not be identical. Equal values may be shown once. Results filed as inconclusive are left out. The source holds several records for some structures; these can differ, active in one and inactive in another. Calls of active or inactive are those of the source. Unless noted, calls come from the whole dose curve; as a rule, active = well fitted cell-killing curve with a large enough effect; inconclusive = small, poorly fitted or top-dose-only effect; inactive = flat fitted curve, though single readings scatter.

Assay [1] is described as follows: Cell Viability - LYMP2-017 (AID 972).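 Note: series mostly up to about 92 µM; cells exposed to compound for 24 hours at 37 °C; % is set by controls: 0 for no effect and ±100 for the full control effect; nearly all actives have a fitted effect of over 55% in size.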 A digest of the protocol: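 Luminescent ATP read-out (CellTiter-Glo, 30 min RT) reports viable cell number. Cells: human lymphoblastoid line, 2500 per well, 5 hr preincubation, 24 hr compound exposure at 37 C. AC50 is derived from qHTS concentration-response data using the standard Hill model.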
The nature of assay [2]: Cell Viability - LYMP2-019 (AID 973).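 Note: 0% = DMSO alone and full effect = 92 µM tetraoctylammonium bromide; nearly all actives have a fitted effect of over 55% in size.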 The gist of the method: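 qHTS, 1536-well; 2500 cells/well; 5 hr pre-incubation, 24 hr compound exposure, 37 C; CellTiter-Glo added, 30 min RT; luminescence read; AC50 via standard Hill equation.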
Assay [3] in a line: Cell Viability - LYMP2-021 (AID 974).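 Note: compound exposure lasts 24 hours at 37 °C; % is set by controls: 0 for no effect and ±100 for the full control effect; nearly all actives have a fitted effect of over 55% in size.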 The gist of the method: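 ATP luminescence (CellTiter-Glo, 30 min RT) after 24 h compound exposure at 37 C; 2500 human lymphoblastoid cells/well, 5 h settle beforehand. Cytotoxicity = concentration-dependent ATP drop, AC50 by Hill fit.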
Assay [4] is described as follows: Cell Viability - LYMP2-023 (AID 975).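 Note: cellular ATP measured by luciferase luminescence as viability proxy; series mostly up to about 92 µM; cells exposed to compound for 24 hours at 37 °C; plate controls were DMSO only for no effect and 92 µM tetraoctylammonium bromide control for full effect; nearly all actives have a fitted effect of over 55% in size.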 The gist of the method:
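CellTiter-Glo luminescence after 30 min at room temperature; decrease in intracellular ATP reflects toxicity. Cells: human lymphoblastoid line, 2500/well, 24 hr compound exposure at 37 C. AC50 fitted to standard Hill equation from concentration-response.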

Assay [5] in a line: Cell Viability - LYMP2-025 (AID 976).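 Note: series mostly up to about 92 µM; plate controls were DMSO only for no effect and tetraoctylammonium bromide control for full effect.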 A digest of the protocol:
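CellTiter-Glo luminescence (cellular ATP) after 24 h compound exposure at 37 C; LYMP2-025 human lymphoblastoid cells, 2500/well, complete medium. Tetraoctylammonium bromide positive control. AC50 by Hill equation fit of qHTS concentration-response.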

Assay [6] can be described thus: Cell Viability - LYMP2-002 (AID 977).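 Note: series mostly up to about 92 µM; plate controls were DMSO only for no effect and 92 µM tetraoctylammonium bromide for full effect.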 A digest of the protocol:
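In this qHTS viability screen, 2500 human lymphoblastoid cells per well receive compound for 24 hr at 37 C, and luciferase-based ATP luminescence gives the viability signal. Tetraoctylammonium bromide serves as positive control.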

Assay [7] in a line: Cell Viability - LYMP2-006 (AID 978).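 Note: series mostly up to about 92 µM; cells exposed to compound for 24 hours; % is set by controls: 0 for no effect and ±100 for the full control effect; nearly all actives have a fitted effect of over 60% in size.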 A digest of the protocol: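 Concentration-dependent loss of intracellular ATP in a human lymphoblastoid line after 24 hr treatment at 37 C was measured by CellTiter-Glo luminescence, with AC50 values obtained from standard Hill-equation modelling.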
Assay [8] in a line: Cell Viability - LYMP2-007 (AID 979).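 Note: cells exposed to compound for 24 h before reading; 0% = DMSO only and the negative end = 92 µM tetraoctylammonium bromide; nearly all actives have a fitted effect of over 60% in size.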 A digest of the protocol:
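qHTS cytotoxicity: 2500 cells/well, 5 hr 37 C settle, compound 24 hr 37 C, CellTiter-Glo 30 min RT, luminescence. Decrease in ATP = toxicity. AC50 by standard Hill equation; tetraoctylammonium bromide positive control.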

Assay [9] is described as follows: Cell Viability - LYMP2-008 (AID 980). Note: % is set by controls: 0 for no effect and ±100 for the full control effect; nearly all actives have a fitted effect of over 60% in size. The gist of the method:
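Luminescent ATP read-out (CellTiter-Glo, 30 min RT) after 24 hr compound exposure at 37 C of human lymphoblastoid cells in complete medium. Decrease in ATP taken as cytotoxicity; AC50 derived by standard Hill fit of qHTS concentration-response data.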

Assay [10] can be described thus: Cell Viability - LYMP2-010 (AID 981). A digest of the protocol: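 qHTS cytotoxicity, 1536-well: 2500 cells/well, 5 hr settle, 24 hr compound at 37 C, CellTiter-Glo 30 min RT, luminescence read. Decrease in ATP = toxicity; AC50 via standard Hill equation. Positive control tetraoctylammonium bromide.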
Assay [11] in a line: Cell Viability - LYMP2-012 (AID 982).
A short description of assay [12]: Cell Viability - LYMP2-014 (AID 983).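 Note: series mostly up to about 92 µM; plate controls were DMSO only for no effect and 92 µM tetraoctylammonium bromide for full effect; nearly all actives have a fitted effect of over 50% in size.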 A digest of the protocol:
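2500 cells/well, 5 hr 37 C; cpd 24 hr 37 C, complete medium; CellTiter-Glo 30 min RT, luminescence; ATP loss = toxicity; AC50 via Hill eqn; tetraoctylammonium bromide positive control.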

Assay [13] in a line: Cell Viability - LYMP2-016 (AID 984). A digest of the protocol:
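Acute toxicity in a Coriell human lymphoblastoid line is scored as loss of intracellular ATP over 24 h of treatment in complete medium. CellTiter-Glo signal is fitted across concentrations with the Hill equation to give AC50.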

A short description of assay [14]: Cell Viability - LYMP2-018 (AID 985).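 Note: plate controls were DMSO only for no effect and tetraoctylammonium bromide at 92 µM for full effect; nearly all actives have a fitted effect of over 50% in size.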 A digest of the protocol: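 2500 cells/well; 5 hr 37 C; cmpd 24 hr 37 C, complete medium; CellTiter-Glo 30 min RT; luminescence. Tetraoctylammonium bromide positive control. AC50 via Hill fit.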
Assay [15] in a line: Cell Viability - LYMP2-020 (AID 986). A digest of the protocol:
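qHTS, 2500 cells/well; 5 hr then 24 hr compound exposure, 37 C; CellTiter-Glo luminescence after 30 min RT; ATP decrease taken as cytotoxicity; AC50 via Hill equation; tetraoctylammonium bromide positive control.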

Assay [16] can be described thus: Cell Viability - LYMP2-022 (AID 987). The gist of the method:
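Luminescent ATP read-out (CellTiter-Glo, 30 min, RT) after 24 hr, 37 C compound exposure of 2500 human lymphoblastoid cells/well in complete medium. Cytotoxicity taken as concentration-dependent ATP loss; AC50 from standard Hill equation.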

A short description of assay [17]: Cell Viability - LYMP2-024 (AID 988).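 Note: plate controls were DMSO only for no effect and 92 µM tetraoctylammonium bromide for full effect; nearly all actives have a fitted effect of over 60% in size.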 The gist of the method:
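ATP-based luminescence (CellTiter-Glo, 30 min RT) after 24 h compound exposure at 37 C of 2500 lymphoblastoid cells/well; decrease in ATP taken as cytotoxicity. qHTS concentration-response fitted to standard Hill equation for AC50.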

Assay [18] can be described thus: Cell Viability - LYMP2-026 (AID 989). Note: % is set by controls: 0 for no effect and ±100 for the full control effect; nearly all actives have a fitted effect of over 50% in size. A digest of the protocol: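 qHTS cytotoxicity: 2500 cells/well, 5 hr 37 C, compound 24 hr 37 C, CellTiter-Glo 30 min RT, luminescence. Tetraoctylammonium bromide positive control. AC50 via standard Hill fit.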
Assay [19] can be described thus: Cell Viability - LYMP1-002 - Assay at 24 hr (AID 993). Note: % is set by controls: 0 for no effect and ±100 for the full control effect. A digest of the protocol:
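CellTiter-Glo luminescence (intracellular ATP) after 24 h compound exposure, 37 C, in LYMP1-002 human lymphoblastoid cells; decreased ATP taken as cytotoxicity. AC50 from standard Hill fit of concentration-response curves.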

The nature of assay [20]: Cell Viability - LYMP1-002 - Assay at 40 hr (AID 994). The gist of the method: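 qHTS cytotoxicity; 2500 cells/well, 5 hr 37 C settle, compound 40 hr 37 C. CellTiter-Glo, 30 min RT, luminescence (ATP). Concentration-response, Hill fit → AC50. Pos. ctrl tetraoctylammonium bromide.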
For assay [21], the target named is Bile acid receptor (Homo sapiens) (UniProt Q96RI1). The assay is described as follows: qHTS assay for small molecule antagonists of farnesoid X receptor signaling (AID 588526; calls by dose curve; note: potency is the fitted concentration of half-maximal effect). The gist of the method: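 Concentration-response titrations were fitted to the Hill equation for half-maximal inhibition and maximal response, with data normalised to 50 uM chenodeoxycholic acid and DMSO control wells. Cells: FXR-UAS-bla HEK293T, dialyzed FBS.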
Sequence of Bile acid receptor (Homo sapiens) (Q96RI1 whole entry, looked up): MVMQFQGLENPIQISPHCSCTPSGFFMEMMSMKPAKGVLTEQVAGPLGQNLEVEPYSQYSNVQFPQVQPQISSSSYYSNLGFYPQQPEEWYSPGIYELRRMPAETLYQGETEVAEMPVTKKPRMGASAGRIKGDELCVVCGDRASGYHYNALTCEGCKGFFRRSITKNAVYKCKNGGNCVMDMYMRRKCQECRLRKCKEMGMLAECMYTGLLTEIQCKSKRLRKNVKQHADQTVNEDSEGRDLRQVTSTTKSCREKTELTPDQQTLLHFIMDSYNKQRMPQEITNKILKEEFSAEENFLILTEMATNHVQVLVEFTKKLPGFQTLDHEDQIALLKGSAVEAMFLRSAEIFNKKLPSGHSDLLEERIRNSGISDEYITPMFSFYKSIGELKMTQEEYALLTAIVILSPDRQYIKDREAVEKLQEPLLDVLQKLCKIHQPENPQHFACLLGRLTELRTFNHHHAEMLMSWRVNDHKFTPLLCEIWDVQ
For orientation: Quantitative high-throughput screening tests each substance at several concentrations.

Assay [22] deals with Glucocorticoid receptor (Homo sapiens) (UniProt P04150). Put plainly: qHTS assay for small molecule agonists of glucocorticoid receptor signaling (AID 588532; active = well fitted curve in the direction sought with a large enough effect in the signal ratio, with a control signal flat; the % refers to the signal ratio;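 note: 100% = dexamethasone at 0.1 µM and 0% = DMSO only wells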). To be noted: HeLa MMTV-bla, beta-lactamase ratio, agonist, 18 h; stronger effect = higher value; percent of dexamethasone control, DMSO zero. A digest of the protocol: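 MMTV-bla HeLa, beta-lactamase reporter; medium with 1% charcoal/dextran-stripped FBS; cpds up to 92 uM, 18 h, 37 C; CCF4 readout 460/530 nm; Hill fit → EC50, efficacy vs 0.1 uM dexamethasone = 100%.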
Sequence of Glucocorticoid receptor (Homo sapiens) (P04150 whole entry, looked up): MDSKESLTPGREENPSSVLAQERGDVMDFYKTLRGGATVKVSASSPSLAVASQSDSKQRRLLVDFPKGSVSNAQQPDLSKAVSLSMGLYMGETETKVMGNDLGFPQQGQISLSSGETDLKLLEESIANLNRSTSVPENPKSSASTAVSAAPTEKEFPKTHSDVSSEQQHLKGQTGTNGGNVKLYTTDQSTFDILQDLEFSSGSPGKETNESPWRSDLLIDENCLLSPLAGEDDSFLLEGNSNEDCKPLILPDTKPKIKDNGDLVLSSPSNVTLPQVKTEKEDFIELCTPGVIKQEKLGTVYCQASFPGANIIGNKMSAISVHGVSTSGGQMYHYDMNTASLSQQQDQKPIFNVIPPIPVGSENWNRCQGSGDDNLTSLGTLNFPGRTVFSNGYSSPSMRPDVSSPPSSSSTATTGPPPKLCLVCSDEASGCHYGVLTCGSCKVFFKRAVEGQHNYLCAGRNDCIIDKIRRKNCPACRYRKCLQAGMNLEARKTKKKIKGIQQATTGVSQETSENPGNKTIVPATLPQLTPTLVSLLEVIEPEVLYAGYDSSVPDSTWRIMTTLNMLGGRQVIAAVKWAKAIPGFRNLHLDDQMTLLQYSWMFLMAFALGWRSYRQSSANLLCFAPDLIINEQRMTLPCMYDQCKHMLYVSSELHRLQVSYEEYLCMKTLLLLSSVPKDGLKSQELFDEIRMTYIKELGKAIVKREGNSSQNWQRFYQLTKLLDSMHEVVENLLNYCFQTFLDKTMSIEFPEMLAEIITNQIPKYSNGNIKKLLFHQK

Assay [23] shares this target. The assay is described as follows: qHTS assay for small molecule antagonists of glucocorticoid receptor signaling (AID 588533; active = well fitted inhibition curve with a large enough effect in the signal ratio, with a control signal flat, not every such curve was filed as active; the % refers to the signal ratio;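 note: cells stimulated with 2 nM dexamethasone as agonist; potency is the fitted concentration of half-maximal effect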). The gist of the method:
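Antagonist-mode qHTS: compound titrations added to GRE-bla HeLa cells, then dexamethasone 2 nM final; 18 h, 37 C. CCF4 FRET fluorescence normalized to dexamethasone and DMSO; IC50 from Hill fit.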

For the compound `CC(C)(c1cc(Br)c(O)c(Br)c1)c1cc(Br)c(O)c(Br)c1`, the call in assay [1], in assay [2], in [3], in assay [4], in assay [5] and in [6] was inactive. Also, the compound was classed as inactive in assay [7], in [8], in assay [9], in assay [10], in assay [11] and in [12]. The compound was classed as inactive in [13], in [14], in assay [15], in assay [16], in assay [17] and in assay [18]. Besides, the outcome in assay [19] and in assay [20] was inactive. Further, the Potency in assay [21] is 28.2 µM (active) and inactive; in assay [23] it was 44.7 µM (active). The activation in assay [22] was -10.8% (inactive) and 25.4% (inactive) and -11.2% (inactive).
